PubChem BioAssay
Calls of active or inactive are those of the source. No rule for the calls is given here.

Biological target: Protein kinase 7 (PK7), Plasmodium falciparum 3D7 (PF3D7_0213400) (UniProt Q7YTF7)
Test: inhibition of Plasmodium PK7 catalytic activity – biochemical, TCAMS antimalarial set, Kinase-Glo luminescence (AID 1159587)
Settings: recombinant PfPK7, Kinase-Glo ATP depletion luminescence

Protein kinase 7 (PK7), Plasmodium falciparum 3D7 (PF3D7_0213400), sequence (Q7YTF7 1-343): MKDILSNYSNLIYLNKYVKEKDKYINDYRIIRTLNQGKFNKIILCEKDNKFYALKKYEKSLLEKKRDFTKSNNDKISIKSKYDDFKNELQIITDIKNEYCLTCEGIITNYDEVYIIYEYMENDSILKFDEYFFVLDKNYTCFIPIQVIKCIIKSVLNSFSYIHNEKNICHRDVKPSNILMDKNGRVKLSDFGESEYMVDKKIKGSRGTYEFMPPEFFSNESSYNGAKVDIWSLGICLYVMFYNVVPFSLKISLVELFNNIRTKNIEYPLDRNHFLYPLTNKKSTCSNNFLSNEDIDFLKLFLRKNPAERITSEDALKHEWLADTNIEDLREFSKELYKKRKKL

outcome, inactive:
CC(C)COc1ccc(Cl)cc1Cc1ccc(-c2nc3cc(F)c(F)cc3[nH]2)o1
Oc1ccc(CCNc2nc(NCCCOc3cccc(CN4CCCCC4)c3Cl)nc(N3CCNCC3)n2)cc1
O=c1[nH]c2c(cc1CNC1CCCCC1)c(-c1ccc(F)cc1)nn2-c1ccccc1
NC(N)=Nc1ccc(OCCCCCOc2ccc(N=C(N)N)cc2)cc1
COC(=O)c1cccc(CNCc2ccc(-c3ccc(-c4nc5ccc(C(F)(F)F)cc5[nH]4)s3)cc2)c1
COc1ccc2ncc(C#N)c(CCN3CCC(NCc4ccc5c(c4)NC(=O)CO5)CC3)c2c1
CC(Nc1nc(Nc2ccc(F)cc2)nc(SCC(N)=O)n1)c1ccccc1 (centres undefined)
Cn1ccnc1CNC(=O)c1ccc(-c2ccc(-c3nc4ccc(C(F)(F)F)cc4[nH]3)s2)cc1
COc1cc2c(cc1S(=O)(=O)c1ccc(NC(=O)c3cccc(C(F)(F)F)c3)cc1)CCN(C)CC2
CCOc1ccc2c(NN=Cc3cccc(F)c3)cc(C)nc2c1
Clc1ccc(OCc2ccccc2)c(-c2nc(-c3nc4ncc(Br)cc4[nH]3)cs2)c1
O=C(CC1CCCC1)Nc1ccc2c(c1)CCC2
Clc1ccccc1CNc1noc(-c2sccc2Br)n1
COc1ccc(NC(=O)Nc2ccc(-c3ccc(-c4nc5ccccc5[nH]4)cc3)cc2)cc1
Nc1cc(-c2cc3c(OCc4ccccc4)cccc3[nH]2)ccn1
CCNc1cc(C(=O)N[C@@H](Cc2ccccc2)[C@H](O)CNC2C3CC4CC(C3)CC2C4)cc(N2CCCCS2(=O)=O)c1 (some centres undefined)
CCCNCc1ccc(-c2ccc(CN(C(=O)c3nn(-c4ccccc4)nc3C)C3CCOCC3)cc2)nc1
CN1CCCN(Cc2ccc(-c3cccc(NC(=O)c4cccc(C#N)c4)c3)cc2)CC1
COc1ccc(NC(=O)Nc2cccc(-c3ccc(-c4nc5ccc(C(F)(F)F)cc5[nH]4)cc3)c2)cc1
CCC(C)NS(=O)(=O)c1ccc2nc(Nc3ccc(C)c(Cl)c3)n(C3CCCCC3)c2c1 (centres undefined)
COc1ccc(N2CCN(CCCC/C=C/c3ccc(NC(=O)c4cc(Cl)cc(Cl)c4)cc3)CC2)c(OC)c1
CC(C)(C)c1ccc(CN2CCC(NC(=O)c3cc(-c4cccc(C(F)(F)F)c4)cs3)C2)cc1 (centres undefined)
COc1ccccc1/C=C/C(=O)NCCC1CCN(CCCCCNC(=O)/C=C/c2ccc(Cl)c(Cl)c2)CC1
O=C(NC1CC1)c1cnc(N2CCC(Oc3ccc(Cl)cc3)CC2)c(Cl)c1
Cc1ccc(C=C2SC(=Nc3ccccc3)NC2=O)c(C)c1
O=C(Nc1cccc(-c2cc3ccccc3[nH]2)c1)C1CCN(Cc2ccccc2O)CC1
C=CCN(c1nc(NC)nc(NCc2c(OC)cccc2OC)n1)C1CCCC1
O=C(/C=C/c1ccc(Cl)c(Cl)c1)NCCCCCN1CCCC(C(=O)Nc2cccc(Cl)c2)C1 (centres undefined)
CN(CCCNCc1ccc2ccccc2c1)CCCNCc1ccc2ccccc2c1
Fc1cccc(COc2ccc(Nc3ncnc4sc(C#CC5CCCCN5)cc34)cc2Cl)c1 (centres undefined)
COc1ccc(-c2cc(NCc3ccc(-n4ccnc4)cc3)nc(Nc3ccccc3)n2)cc1
Cc1cc(NN=Cc2ccccc2Cl)c2cccc(C)c2n1
Cc1cc(CN2CCC(Nc3ncc(-c4ccsc4)c4nc(C(F)(F)F)ccc34)CC2)no1
O=C(/C=C/c1ccc(Cl)c(Cl)c1)NCCCCN1CCCN(C(=O)Nc2cc(Cl)cc(Cl)c2)CC1
NC1CCN(c2nc(NCCCc3ccc(O)cc3)nc(NCc3ccccc3-c3ccccc3)n2)CC1
O=C(Nc1cccc(C(F)(F)F)c1)Nc1nc2ccc([N+](=O)[O-])cc2s1
CC(=O)Nc1cccc(CNCc2ccc(-c3cnc(N4CCCC(c5ccccc5)C4)nc3)cc2)c1 (centres undefined)
CS(=O)(=O)N(c1cccc(F)c1)c1cc(C(=O)N[C@@H](Cc2ccccc2)[C@H](O)CNCc2cccc(C(F)(F)F)c2)cc(N2CCCC2=O)c1
CN(C)CCNC(=O)c1ccc(-c2cnc3ccc(NCc4ccc(Cl)c(Cl)c4)nn23)cc1
